Assay results reported in the supplement of paper PMC11172423.
A number with no mark means an inactive call.

Columns and labels:
[1] = system: Falciformispora senegalensis CBS197.79; test: growth relative to untreated control; higher = less inhibition, active = 20 or less
How it was run: (§1)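 Viability readout used either MTS (2 h, 490 nm) or resazurin (600 nm). Before this, hyphal fragments of M. mycetomatis MM55 or F. senegalensis CBS197.79 in colourless RPMI 1640 with L-glutamine and MOPS (68–72% transmission at 660 nm) had been exposed in 96-well plates to compound at 100 or 25 µM for 7 days at 37 °C. Growth denotes metabolic activity relative to the untreated growth control, with a medium-plus-dye blank subtracted from both.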

[2] = system: Madurella mycetomatis MM55; test: as above
How it was run: as §1

| SMILES | growth ([1]; 25 µM) | growth ([1]; 100 µM) | growth ([2]; 25 µM) | growth ([2]; 100 µM) |
| --- | --- | --- | --- | --- |
| C=CCNc1nc(NCC=C)nc(N2CCN(C(c3ccc(F)cc3)c3ccc(F)cc3)CC2)n1 | 105% | 91.3% |  |  |
| CCOc1cc(C(C)(C)C)ccc1C1=N[C@@](C)(c2ccc(Cl)cc2)[C@@](C)(c2ccc(Cl)cc2)N1C(=O)N1CCN(CCCS(C)(=O)=O)CC1 | 99.6% | 101% |  |  |
| CC(C)CC(NC(=O)N1CCOCC1)C(=O)NC(/C=C/S(=O)(=O)c1ccccc1)CCc1ccccc1 (configuration not stated) | 90.8% | 93.9% |  |  |
| CCCCCOc1ccc(-c2ccc(-c3ccc(C(=O)N[C@H]4C[C@@H](O)[C@@H](O)NC(=O)[C@@H]5[C@@H](O)[C@@H](C)CN5C(=O)[C@H]([C@@H](C)O)NC(=O)[C@H]([C@H](O)[C@@H](O)c5ccc(O)cc5)NC(=O)[C@@H]5C[C@@H](O)CN5C(=O)[C@H]([C@@H](C)O)NC4=O)cc3)cc2)cc1 | 84.5% | 67.5% | 92.9% | 54.2% |
| Clc1ccc2ncc(-c3cccc(NC4CCNC4)n3)n2c1 (configuration not stated) | 92% | 83.1% | 78.8% | 56.6% |
| CO/C=C(/C(=O)OC)c1ccccc1COc1c(C)c(-c2ccc(C)cc2C)nn1C | 46.5% | 15% (active) | 6.33% (active) | 10.3% (active) |
| C[C@H]1c2cccc(O)c2C(=O)C2=C(O)[C@]3(O)C(O)=C(C(N)=O)C(=O)[C@@H](N(C)C)[C@@H]3[C@@H](O)[C@@H]21 | 108% | 108% |  |  |
| CCOc1ccc(Cc2nccc3cc(OCC)c(OCC)cc23)cc1OCC | 108% | 105% |  |  |
| CCCNc1nc(NC2CCCCC2)c2ccsc2n1 | 85.5% | 88.3% | 14.7% (active) | 48.2% |
| C[C@H]1O[C@@H](O[C@H]2[C@@H](O)C[C@H](O[C@H]3[C@@H](O)C[C@H](O[C@H]4CC[C@@]5(C)[C@H](CC[C@@H]6[C@@H]5C[C@@H](O)[C@]5(C)[C@@H](C7=CC(=O)OC7)CC[C@]65O)C4)O[C@@H]3C)O[C@@H]2C)C[C@H](O)[C@@H]1O | 99.5% | 106% | 82.1% | 90.8% |
| CC(C)C[C@H](NC(=O)[C@@H](NC(=O)c1cccc(-c2ccccc2)n1)[C@@H](C)O)B(O)O | 102% | 99% |  |  |
| CNC(=O)c1cc(-c2n[nH]c3ccc(-c4nc(C5CCCN5)n[nH]4)cc23)ccc1F (configuration not stated) | 105% | 106% |  |  |
| CCC(CC)COC(=O)[C@H](C)NP(=O)(OC[C@H]1O[C@@](C#N)(c2ccc3c(N)ncnn23)[C@H](O)[C@@H]1O)Oc1ccccc1 (some centres not stated) | 109% | 96.3% | 95.1% | 85.7% |
| Cc1cccnc1-c1noc(-c2ccccc2)n1 | 99.3% | 98% |  |  |
| COc1cccc(OC2CCN(C(=O)c3cc(C(C)(C)C)nn3Cc3ccccc3)CC2)c1 | 82.9% | 93.8% | 87.4% | 118% |
| NC(=O)N1CCC(CC(=O)N2CCC([C@H]3c4ncc(Br)cc4CCc4cc(Cl)cc(Br)c43)CC2)CC1 | 105% | 101% |  |  |
| O=C(Nc1ccc(Cl)c(C(F)(F)F)c1)Nc1ccc(Cl)c(C(F)(F)F)c1 | 99.4% | 88.1% | 43.5% | 49.6% |
| C[C@H](/N=C(\N)c1cc2c(F)cc(F)cc2[nH]1)c1ccccc1 | 98.5% | 15.3% (active) |  |  |
| Cc1ccc(-c2noc(-c3ccccc3)n2)cc1 | 90.2% | 86.5% |  |  |
| CC(CN1c2ccccc2Sc2ccccc21)N(C)C (configuration not stated) | 102% | 12.8% (active) |  |  |
| O[C@@H](c1cc(C(F)(F)F)nc2c(C(F)(F)F)cccc12)[C@H]1CCCCN1 | 8.55% (active) | 14.8% (active) |  |  |
| O=C(NCCN1CCCC1)c1ccc(Nc2nccc(-c3ccc(Cl)cc3)n2)cc1 | 83.6% | 7.34% (active) |  |  |
| COc1cc(OC)c2c(O)nc(-c3cc(C)c(OCCO)c(C)c3)nc2c1 | 103% | 97.6% |  |  |
